Values joined by “and” are separate entries in the source; they are usually repeats but may differ in a detail not shown here. Equal entries are not always repeated. Results filed as inconclusive are left out. A call without a number means that no potency is given here. More than one record can exist for a structure, and the calls need not agree. Active and inactive are the calls of the source. Calls follow the shape of the dose curve; as a rule, active = well fitted inhibition curve with a large enough effect in the repeat runs; inconclusive = weak or mixed curves; inactive = flat fitted curve, though single readings scatter.
What follows are compounds tested against Luciferin 4-monooxygenase (Photinus pyralis) (UniProt P08659) (assay: qHTS assay to identify small molecule inhibitors of firefly luciferase (AID 1224835; also: nearly all actives have a fitted effect of over 25% in size)). Conditions: purified P. pyralis luciferase, luminescence inhibition; series mostly up to 115 µM.
Text: U.S. Tox21 Program National Center for Advancing Translational Sciences [NCATS] NIH Chemical Genomics Center [NCGC] U.S. Environmental Protection Agency [EPA] National Institutes of Environmental Health Sciences [NIEHS] National Toxicology Program [NTP] U.S. Food and Drug Administration [FDA] Tox21 Assay Overview: Firefly (Photinus pyralis) luciferase is one of the most commonly used transcriptional reporters. Firefly luciferase reporter-gene assays are generally considered one of the most sensitive assay types (Wood, 1995; Wood, 1998). However, it was initially observed, in 1991, by Thompson et al., that compounds that resemble the substrates of firefly luciferase (FLuc) can act as competitive inhibitors of the enzyme, and that these compounds, upon interaction with luciferase in the cell, can actually stabilize the protein and increase its half-life. Previous profiling work by other groups to determine the prevalence of compounds that affect FLuc enzymatic activity (PubChem AID 411) identified that ~3% of the MLSMR library (then at ~72K) inhibited FLuc. […] Thus the Tox21 10K library is profiled for activity against FLuc using a biochemical assay of purified FLuc and KM concentrations of FLuc substrates (D-luciferin and ATP).
These assay plates were then treated with 23nL of compound or DMSO using a Kalypsys pin tool, which allows for delivery of a 6-point interplate titration of each compound to the assay plate (quantitative HTS.) 1 uL of firefly luciferase mix (containing 50 mM Tris acetate, pH 7.6, 0.04 uM P. pyralis luciferase, 0.01% Tween, 0.05% BSA and dH2O) was then delivered by FRD to each well. Luciferase activity was then measured using a ViewLux CCD imager.
Potency is read from the fitted curve at half-maximal effect.

Sequence of Luciferin 4-monooxygenase (Photinus pyralis) (P08659 whole entry, looked up): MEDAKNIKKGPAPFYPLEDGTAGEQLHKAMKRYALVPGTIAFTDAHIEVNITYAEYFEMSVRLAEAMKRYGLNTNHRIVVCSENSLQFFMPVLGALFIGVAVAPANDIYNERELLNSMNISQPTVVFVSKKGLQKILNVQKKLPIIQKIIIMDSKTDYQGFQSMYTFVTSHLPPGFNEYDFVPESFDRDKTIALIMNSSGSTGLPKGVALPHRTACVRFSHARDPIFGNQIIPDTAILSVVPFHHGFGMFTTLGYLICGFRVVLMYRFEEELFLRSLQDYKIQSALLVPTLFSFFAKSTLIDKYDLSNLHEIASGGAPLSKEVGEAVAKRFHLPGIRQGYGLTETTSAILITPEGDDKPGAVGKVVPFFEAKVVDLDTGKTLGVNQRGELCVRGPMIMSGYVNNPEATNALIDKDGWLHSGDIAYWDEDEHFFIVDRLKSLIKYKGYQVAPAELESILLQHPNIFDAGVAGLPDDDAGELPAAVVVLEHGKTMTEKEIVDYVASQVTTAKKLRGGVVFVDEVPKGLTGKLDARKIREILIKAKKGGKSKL

SMILES	Potency
CCCCCC=O	inactive
ClC/C=C/CCl	inactive
NCCN	inactive
Cc1cccc(Nc2ccccc2C(=O)O)c1C	79.6 µM (active)
COCCOCCOCCO	inactive
CN(C)C	inactive
NCCOCCO	inactive
CC(=O)[C@H]1CC[C@H]2[C@@H]3CC=C4C[C@@H](O)CC[C@]4(C)[C@H]3CC[C@]12C	inactive
Nc1ccc2c(O)cc(S(=O)(=O)O)cc2c1	63.4 µM (active) and 44.8 µM (active)
Cc1ccc2c(c1)C(=O)OC2=O	inactive
OC[C@H]1O[C@@H]2O[C@H]3[C@H](O)[C@@H](O)[C@@H](O[C@H]4[C@H](O)[C@@H](O)[C@@H](O[C@H]5[C@H](O)[C@@H](O)[C@@H](O[C@H]6[C@H](O)[C@@H](O)[C@@H](O[C@H]7[C@H](O)[C@@H](O)[C@@H](O[C@H]1[C@H](O)[C@H]2O)O[C@@H]7CO)O[C@@H]6CO)O[C@@H]5CO)O[C@@H]4CO)O[C@@H]3CO	inactive
CC[C@]12CCCN3CCc4c(n(c5ccccc45)[C@@](O)(C(=O)OC)C1)[C@@H]32	inactive
Cc1ccc([N+](=O)[O-])c(C)c1	31.7 µM (active) and inactive
CC(C)[C@@H]1CC[C@@H](C)CC1=O	inactive
COc1cc([C@H]2Oc3cc([C@H]4Oc5cc(O)cc(O)c5C(=O)[C@@H]4O)ccc3O[C@@H]2CO)ccc1O	inactive
CN(C)/N=N/c1nc[nH]c1C(N)=O	inactive
CC(C)=CCO	inactive
Nc1cc([N+](=O)[O-])ccc1C(=O)O	64.6 µM (active) and 35.6 µM (active)
Clc1ccc(Sc2cc(Cl)c(Cl)cc2Cl)cc1	inactive
CCCCCCCC/C=C\CCCCCCCC(=O)O	71.4 µM (active)

SMILES	Potency
CC(=O)O[C@]1(C(C)=O)CC[C@H]2[C@@H]3C=C(Cl)C4=CC(=O)CC[C@]4(C)[C@H]3CC[C@@]21C	inactive
CC(C)(C)c1cccc(C(C)(C)C)c1O	inactive
Brc1nc2ccccc2s1	39.8 µM (active)
C=CN1CCCC1=O	inactive
CC/C=C\C/C=C\C/C=C\CCCCCCCC(=O)O	inactive
C=C[C@@]1(C)CC(=O)[C@]2(O)[C@@]3(C)[C@@H](O)CCC(C)(C)[C@@H]3[C@H](O)[C@H](OC(C)=O)[C@@]2(C)O1	inactive
O=[Se](O)O	inactive
O=C(O)CCCCCCCCCCCC(=O)O	inactive
CCCCCC1C(=O)CCC1CC(=O)OC (stereo not given)	inactive
COC(=O)c1ccc(C)cc1	inactive
Cc1ccc(S(=O)(=O)O)cc1C	inactive
c1ccc2cc3ccccc3cc2c1	inactive
CC(=O)[C@@]1(O)CC[C@H]2[C@@H]3C[C@H](C)C4=CC(=O)C=C[C@]4(C)[C@@]3(F)[C@@H](O)C[C@@]21C	inactive
C[C@]12C=CC(=O)C=C1CC[C@H]1[C@@H]3C[C@@H](O)[C@](O)(C(=O)CO)[C@@]3(C)C[C@H](O)[C@@]12F	inactive
C1CN(SSN2CCOCC2)CCO1	inactive
C=C1C[C@H]2[C@@H]3C=C(C)C4=CC(=O)CC[C@]4(C)[C@H]3CC[C@]2(C)[C@@]1(OC(C)=O)C(C)=O	inactive
CCCN1C=CN(C)C1	inactive
CC1(C)NC(=O)N(c2ccc([N+](=O)[O-])c(C(F)(F)F)c2)C1=O	inactive
C[C@]12CC[C@@H]3c4ccc(O)cc4CC[C@H]3[C@@H]1CC[C@H]2O	inactive and 39.9 µM (active)
c1ccc2c(c1)ccc1cc3c(ccc4ccccc43)cc12	788 nM (active) and 250 nM (active)
